# In the supplement of paper PMC10811239:
# Test system: LEGO organoid PTN (PTEN-/-; TP53-/-; NF1-/-)
# Assay: bioluminescence (viable cell) signal fold change after vs before treatment, normalised to DMSO (ratio); higher = more tumour cell growth / less inhibition
# Conditions: 10 µM; treatment time 6 days
# Protocol: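 Luc2-labelled iPSC-derived glioblastoma-like organoids (LEGOs, genotypes PT = PTEN-/-;TP53-/-, PTCC = plus CDKN2A/B-/-, PTN = plus NF1-/-) were treated with 10 uM drug for 6 days (applied every other day) at 37 C. Bioluminescence imaging was done before treatment and 2 days after the last dose. BLI signals were normalised to the DMSO control on the same day and then to the pre-treatment signal (N=3).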
row,Structure (SMILES),bioluminescence
1,CN(C)CCc1c[nH]c2ccc(Cn3cncn3)cc12.O=C(O)c1ccccc1 [Rizatriptan benzoate],0.666
2,CN(C)CCc1c[nH]c2ccc(C[C@H]3COC(=O)N3)cc12 [Zolmitriptan],1.34
3,CC1=C(/C=C/C(C)=C/C=C/C(C)=C/C(=O)O)C(C)(C)CCC1 [Tretinoin],1.41
4,CC(=O)NCCCS(=O)(=O)[O-].CC(=O)NCCCS(=O)(=O)[O-].[Ca+2] [Acamprosate calcium],1.11
5,Cc1ncc([N+](=O)[O-])n1CCO [Metronidazole],1.56
6,C[C@@H](O[C@H]1OCCN(Cc2nc(=O)[nH][nH]2)[C@H]1c1ccc(F)cc1)c1cc(C(F)(F)F)cc(C(F)(F)F)c1 [Aprepitant],1.21
7,C[C@]12CC[C@@H]3c4ccc(O)cc4CC[C@H]3[C@@H]1CC[C@@H]2O [Estradiol],1.18
8,CC(C(=O)O)c1ccc(-c2ccccc2)c(F)c1 (centres undefined) [Flurbiprofen],1.47
9,CC(=O)N[C@@H](CS)C(=O)O [Acetylcysteine],3.17
10,Cc1cc(NS(=O)(=O)c2ccc(N)cc2)no1 [Sulfamethoxazole],1.8
11,Cn1c(=O)c2[nH]cnc2n(C)c1=O [Theophylline],2.42
12,O=C1[N-]C(=O)C(c2ccccc2)(c2ccccc2)N1.[Na+] [Phenytoin sodium],0.866
13,O=C(O)c1cccnc1 [Niacin],1.59
14,Nc1nc(NC2CC2)c2ncn([C@H]3C=C[C@@H](CO)C3)c2n1 [Abacavir],3.33
